Screens from PubChem BioAssay.
Only some compounds are listed: those with a hit (about 6% of all), similar ones and a draw of the others.
D3 ag: D3 dopamine receptor (human) agonism | P35462 | D3R DiscoveRx beta-arrestin cells, luminescence, 90 min | max activation, % | 0.58% of 410,000 active | AID 652048; in the data active = max activation above about 30%
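Agonist-mode cell screen: cells plated at 1500/well and incubated overnight at 37 °C, then exposed to library compounds for 90 min at 37 °C. Detection reagent was added for 30–60 min at room temperature, and luminescence was read.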
D1 agonist: agonists of human D1 dopamine receptor. P21728. activation, % at 2 µM. 1% of 360,000 active. HEK293 T-REx D1 cells, calcium flux, agonist mode; in the data active = activation above about 30%
Target sequence (P21728 whole entry, looked up): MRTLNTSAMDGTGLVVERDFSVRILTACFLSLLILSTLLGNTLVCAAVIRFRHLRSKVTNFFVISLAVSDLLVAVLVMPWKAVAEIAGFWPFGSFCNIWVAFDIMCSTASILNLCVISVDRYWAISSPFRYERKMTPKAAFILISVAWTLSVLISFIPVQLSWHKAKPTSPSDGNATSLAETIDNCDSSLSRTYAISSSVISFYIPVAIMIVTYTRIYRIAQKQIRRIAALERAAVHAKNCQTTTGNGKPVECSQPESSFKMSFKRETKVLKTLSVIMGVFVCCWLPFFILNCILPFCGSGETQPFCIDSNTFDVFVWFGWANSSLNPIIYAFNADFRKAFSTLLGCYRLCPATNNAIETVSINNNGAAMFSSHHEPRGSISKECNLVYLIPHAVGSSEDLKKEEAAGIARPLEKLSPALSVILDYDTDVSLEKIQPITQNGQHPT
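Tetracycline-induced HEK293 TREx D1 cells, force-coupled to calcium signalling, were dye-loaded with a no-wash calcium kit. Compound was pin-added after a 10 s baseline. Fluorescence was read kinetically at 1 cycle/s for 180 s, with calcium rises flagged as agonism.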
D1 antagonist: antagonists of human D1 dopamine receptor; activity change, negative = inhibition, % at 10 µM; AID 504652; HEK293 TREx D1 cells, calcium flux, dopamine EC80; stronger effect = lower value; 3.2% of 360,000 active; in the data active = activity change below about -30%
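Tetracycline-induced HEK293 Trex D1 cells, force-coupled to calcium, dye-loaded; compounds added and read 180 s, then EC80 dopamine added and calcium flux tracked kinetically another 180 s.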
D3 antag: blocks the human D3 dopamine receptor; P35462; D3R cells, DiscoveRx beta-arrestin luminescence, antagonist mode; stronger effect = lower value; max response, negative = inhibition, %; 2.5% of 360,000 active; in the data active = max response below about -50%; inconclusive = no clear call, values can overlap the other calls
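Cells plated overnight at 1500 cells/well, then exposed to library compounds with dopamine controls for 90 minutes at 37 degrees C. DiscoveRx reagent added for 30–60 minutes at room temperature; luminescence read, quantitative HTS format.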
BCR signal inh: chronic active BCR signaling inhibition | ABC-DLBCL IkBa-CBG/CBR reporter, luminescence ratio, 4 h | AID 493014 | Potency, µM (doses to about 46.1 µM), usual class: inhibitors | 0.05% of 340,000 active; active = well fitted inhibition curve with a large enough effect in the signal ratio, with a control signal flat, not every such curve was filed as active; inconclusive = small, poorly fitted or top-dose-only effect, or effect the other way, or a change in a side signal; the % refers to the signal ratio
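Cell line TMD8 (human ABC DLBCL), stably expressing tet-inducible CBG68-IkBa fusion and CBR; IMDM/0.5% FBS; cpd up to 46 uM; dox induction, 4 h, 37C/5% CO2; dual luminescence; green/red ratio; MG132 control.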
D1 PAM: potentiators of human D1 dopamine receptor; potentiation, % at 10 µM; HEK293 TREx D1 cells, calcium flux, dopamine EC20 potentiation; 0.036% of 360,000 active; P21728; in the data active = potentiation above about 30%
Hits are given with their value; i = inactive; ? = inconclusive; nt = no result given.

SMILES	D3 ag	D1 agonist	D1 antagonist	D3 antag	BCR signal inh	D1 PAM
COC(=O)C(C)Oc1ccc(Cc2ncc(C(F)(F)F)cc2Cl)cc1 (stereo not given)	i	i	-36.8	i	i	i
N#Cc1cccc(OCCCN2CCC(C(O)(c3ccccc3)c3ccccc3)CC2)c1	i	nt	nt	-86	nt	nt
Cn1c2cc(B(O)O)sc2c2cnn(Cc3ccc(F)cc3F)c(=O)c21	nt	i	i	nt	?	i
Cc1nc(N2CCCC2)c2c(C(=O)N3CCN(c4ccc(F)cc4)CC3)c(C)oc2n1	i	i	i	nt	nt	i
Clc1ccccc1CSc1nnc(Cn2cnc3ccccc32)n1-c1ccccc1	i	i	-82.3	i	i	i
Cc1c2cnn(CC(=O)NC(C)C)c(=O)c2c(C)n1Cc1cccc(Cl)c1	i	i	-55	nt	nt	i
COc1ccc(CNC(=O)c2cccn2-c2nnc(N3CCCCC3)s2)c(OC)c1	i	i	i	nt	nt	i
COc1cccc(C(C)(O)c2nc(-c3cc(F)cc(F)c3)cs2)c1 (stereo not given)	i	nt	nt	i	nt	nt
O=C(CS(=O)(=O)c1ccc(Cl)cc1)Nc1nc2ccc(Br)cc2s1	i	i	nt	nt	i	i
COC(=O)C[C@H]1c2cc(F)cc(F)c2S(=O)(=O)N1C1CCN(Cc2ccccc2)CC1	i	nt	nt	-69	nt	nt
CCOc1ccccc1NC(=O)C(C)n1nnc2sc3c(c2c1=O)CCCC3 (stereo not given)	i	i	i	nt	nt	i
Cc1cc(C)c(C)c(OCCCCN(C)Cc2ccccc2)c1	i	i	i	-71	i	i
Cc1cc(NCCN2CCOCC2)n2c(nc3ccccc32)c1C#N	i	i	i	i	i	i
COc1ccc(S(=O)(=O)N2CCN(S(=O)(=O)c3ccc(OC)cc3)CC2)cc1	nt	i	i	nt	i	i
CSc1nc2sc3c(c2c(=O)n1C)CCC3	i	i	-34.7	i	?	i
CCOC(=O)C1CCCN(Cc2cc(Br)ccc2OC)C1 (stereo not given)	i	i	i	-60	?	i
C=CCOC(=O)C1=C(C)NC(=O)NC1c1ccc(N(C)C)cc1 (stereo not given)	i	i	i	i	i	i
CC1OC(COCc2ccccc2)Cc2[nH][nH]c(=O)c21 (stereo not given)	i	nt	nt	i	nt	nt
Cc1cc(N(CCO)CCO)ccc1N=Nc1cc(F)ccc1F	i	i	i	-74	?	i
CNC(=O)CSc1nnc(-c2cccc(S(=O)(=O)N3CCOCC3)c2)n1-c1ccc(F)cc1	i	i	i	i	?	i
Cc1ccccc1NC(=O)CSc1nc(=O)n(CCN2CCOCC2)c2c1CCC2	i	i	nt	nt	i	i
CCOC(=O)[C@]12CCCC=C1N(Cc1ccccc1)C(=O)[C@H](CC(=O)NCCCOC)C2	i	nt	nt	i	nt	nt
CCc1ccc(Sc2cc(C(=O)NC(C)CC)c3ccccc3n2)cc1 (stereo not given)	i	i	i	nt	i	i
Cc1ccccc1C(=O)NNc1ncnc2c1cnn2C	i	i	i	i	i	i
Cc1ccc2nc(Nc3ccc(C)c(F)c3)c3nncn3c2c1	i	i	i	nt	nt	i
SMILES	D3 ag	D1 agonist	D1 antagonist	D3 antag	BCR signal inh	D1 PAM
CC(=NNC1=NCCN1)c1cn(C2=NCCN2)nc1C	i	nt	nt	-50.5	nt	nt
COc1ccc(N2C(=O)C3CCCN3C2=O)cc1 (stereo not given)	i	i	-34	i	i	i
CCc1ccc2oc(C(=O)Nc3cc(Cl)ccc3OC)cc(=O)c2c1	i	i	-48	nt	nt	i
COCCn1c(-c2ccc(Br)cc2)nc2oc3cc(OC)ccc3c(=O)c2c1=O	i	i	-45	i	i	i
COc1ccc(/C=C\c2onc(C)c2S(=O)(=O)N2CCC(C(=O)Nc3cccc(Cl)c3)CC2)cc1	62	i	i	nt	nt	i
NC(=O)C1CCN(C(=O)c2cc3n(n2)C(C(F)(F)F)CC(c2ccco2)N3)CC1 (stereo not given)	i	i	-40	i	i	i
COc1ccc(NC(=O)c2cc([N+](=O)[O-])ccc2O)cc1	i	i	-31	i	?	i
CN(C)CCn1c(C(=O)Nc2ccccc2)cc2ccccc21	i	i	-43	i	?	i
